# Reference: PubChem BioAssay (NCATS)
# Several values for one entry are separate records, joined by “and”; a condition that tells them apart may be missing. Equal entries are not always repeated. Inconclusive results are not listed. Entries that show only a call come without a potency. Activity calls are given as the source filed them. Unless noted, calls come from the whole dose curve; as a rule, active = well fitted curve in the direction sought with a large enough effect; inconclusive = small, poorly fitted or top-dose-only effect, or another doubt; inactive = no such curve, though single readings can be large; an effect the other way counts as inactive or inconclusive.
# Legend:
# [1] = Cell Viability - Hek293 (AID 427;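 active = compounds whose dose-response curve shows a full or clear partial loss of cell viability, called from curve shape rather than a numeric limit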;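 note: potency is the fitted concentration of half-maximal effect; cells exposed to compound for 40 hours at 37 °C before reading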); conditions: qHTS
# Outline: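 HEK293 cells in complete medium were exposed to compound for 40 hr at 37 °C, then cellular ATP was read by CellTiter-Glo luminescence. Data were normalized to DMSO (basal) and 100 uM tamoxifen (100% inhibition), and AC50 came from Hill fits.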
# [2] = Cell Viability - SK-N-SH (AID 435; calls by dose curve; note: potency is the fitted concentration of half-maximal effect); conditions: SK-N-SH neuroblastoma cell viability qHTS
# Outline: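 qHTS cytotoxicity: CellTiter-Glo ATP luminescence after 40 h compound exposure of human neuroblastoma SK-N-SH cells at 37 °C. AC50 derived by Hill-equation fitting, with DMSO as basal and 100 uM tamoxifen as full inhibition.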
# [3] = Cell Viability - N2a (AID 540); conditions: N2a mouse neuroblastoma cell viability; activity change, negative = cytotoxicity: at 92.2 µM (top of the series); note: nearly all actives have a fitted effect of over 45% in size
# Outline: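 CellTiter-Glo ATP luminescence, read 20 min after reagent at room temperature, reported viability following 40 h compound treatment at 37 °C. N2a mouse neuroblastoma cells seeded 1500/well; Hill equation gave AC50.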
# [4] = Cellular Toxicity (caspase-3) HepG2 (AID 654); conditions: HepG2 caspase-3 activation, luminescence, 0% = DMSO only, 100% = tamoxifen; series mostly up to 92.2 µM;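 note: cells exposed to compound for 16 hours before reading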
# Outline: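 Caspase 3/7 activation is measured as a luminescence increase (aminoluciferin substrate) after 16 h compound exposure of human hepatocarcinoma HepG2 cells. AC50 values are Hill fits, scaled between DMSO baseline and 100 uM tamoxifen stimulation.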
# [5] = Cellular Toxicity (caspase-3) Mesangial (AID 660); conditions: mesangial cells, normalized: DMSO 0%, 100 µM tamoxifen 100%; series mostly up to 91.7 µM;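 note: combined caspase 3 and 7 activity read by Caspase-Glo luminescence; cells exposed to compound for 16 h before the caspase read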
# Outline: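 Caspase 3/7 activation measured by Caspase-Glo 3/7 luminescence (20 min, room temperature) following 16 h exposure of mesangial cells (1000/well); AC50 from Hill-equation fit, normalized to DMSO and 100 uM tamoxifen.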
# [6] = Cellular Toxicity (caspase-3) Hek293 (AID 664); conditions: HEK293 caspase-3 activation, DMSO = 0%, 100 µM tamoxifen = 100%; at 92.2 µM (top of the series);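 note: cells exposed to compound for 16 h at 37 °C before readout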
# Outline: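 Concentration-response qHTS: caspase 3/7 activation measured by luminescent aminoluciferin substrate cleavage after 16 h compound exposure of Hek 293 cells. AC50 from Hill equation, with DMSO as basal and 100 uM tamoxifen as 100%.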
# [7] = Cell Viability - LYMP1-002 - Assay at 16 hr (AID 948); conditions: LYMP1-002 lymphoblastoid cell viability; series mostly up to 92.2 µM
# Outline: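 ATP luminescence (CellTiter-Glo) was measured after 16 hr compound exposure at 37 C of 2500 lymphoblastoid LYMP1-002 cells per well. Concentration-response curves were fitted with the Hill equation to give AC50.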
# [8] = MultiTox-Fluor Cytotoxicity Assay - LYMP1-002 - Dead Cells (AID 960); conditions: LYMP1-002 lymphoblastoid cells, dead-cell protease fluorescence; series mostly up to 46.1 µM; note: nearly all actives have a fitted effect of over 60% in size; note: potency is the fitted concentration of half-maximal effect
# Outline: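 Dead-cell fluorescence (Ex/Em 485/520) after 16 h compound exposure at 37 C of LYMP1-002 lymphoblastoid cells in complete medium; AC50 by Hill equation, with data scaled between DMSO and 15 uM tetraoctylammonium bromide.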
# [9] = Cell Viability - LYMP2-003 (AID 965); conditions: LYMP2-003 lymphoblastoid cell viability; series mostly up to 92.2 µM;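 note: cells exposed to compounds for 24 h before reading; nearly all actives have a fitted effect of over 50% in size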
# Outline: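 CellTiter-Glo luminescence quantified ATP loss after 24 h compound treatment of LYMP2-003 lymphoblastoid cells at 37 C. Titration series were fitted with the standard Hill equation to give AC50.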
# [10] = Cell Viability - LYMP2-024 (AID 988); conditions: LYMP2-024 lymphoblastoid cell viability; series mostly up to 92.2 µM; note: nearly all actives have a fitted effect of over 60% in size
# Outline: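 Cytotoxicity was taken as a decrease in ATP (CellTiter-Glo luminescence) after 24 hr compound exposure at 37 C of LYMP2-024 lymphoblastoid cells, 2500 cells/well. Concentration-response data were fitted to the Hill equation to give AC50.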
# [11] = Cell Viability - LYMP2-026 (AID 989); conditions: LYMP2-026 lymphoblastoid cell viability, qHTS; series mostly up to 92.2 µM; note: nearly all actives have a fitted effect of over 50% in size
# Outline: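 Cytotoxicity read as ATP-dependent luminescence (CellTiter-Glo, 30 min room temperature) after 24 h compound treatment at 37 C. LYMP2-026 lymphoblastoid line seeded at 2500 cells/well; AC50 derived by standard Hill equation.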
# [12] = Cell Viability - LYMP1-002 - Assay at 24 hr (AID 993); conditions: LYMP1-002 lymphoblastoid cells viability; series mostly up to 92.2 µM
# Outline: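 qHTS cytotoxicity at 24 h: CellTiter-Glo ATP luminescence in lymphoblastoid line LYMP1-002 incubated with compound at 37 °C. Concentration-response modeled with the Hill equation for AC50; tetraoctylammonium bromide served as positive control.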
# [13] = qHTS assay for small molecule agonists of retinoid X receptor alpha signaling (AID 588544); conditions: HEK293T RXRa-UAS-bla, beta-lactamase reporter, 18 h; 530 nm emission
# [14] = target: Thyroid hormone receptor beta (Homo sapiens) (UniProt P10828); experiment: qHTS assay for small molecule agonists of thyroid hormone receptor beta signaling (AID 588545; calls by dose curve); conditions: TR-UAS-bla GripTite HEK 293, beta-lactamase ratio, agonist mode, 18 h; series mostly up to 76.7 µM
# Chain of Thyroid hormone receptor beta (Homo sapiens) (P10828 whole entry, looked up): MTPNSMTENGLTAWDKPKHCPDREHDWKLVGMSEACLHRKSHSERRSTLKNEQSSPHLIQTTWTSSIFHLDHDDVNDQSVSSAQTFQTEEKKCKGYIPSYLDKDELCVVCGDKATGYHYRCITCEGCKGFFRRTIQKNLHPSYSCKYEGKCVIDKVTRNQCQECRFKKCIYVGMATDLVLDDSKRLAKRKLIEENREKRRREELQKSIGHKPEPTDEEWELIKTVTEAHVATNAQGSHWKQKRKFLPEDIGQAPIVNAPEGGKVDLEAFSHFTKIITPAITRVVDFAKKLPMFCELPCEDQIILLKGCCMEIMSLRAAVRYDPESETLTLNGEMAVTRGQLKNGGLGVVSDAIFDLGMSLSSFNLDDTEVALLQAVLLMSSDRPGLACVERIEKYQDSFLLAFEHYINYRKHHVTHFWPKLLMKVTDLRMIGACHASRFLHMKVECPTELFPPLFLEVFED
# Outline: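 HEK 293 TR-UAS-bla; agonist mode; 18 hrs, 37 C; CCF4, ex 405/em 460 and 530 nm; norm. T3 10 nM = 100%, DMSO = 0%; Hill fit → EC50, efficacy.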
# [15] = target: Retinoic acid receptor RXR-alpha (Homo sapiens) (UniProt P19793); experiment: qHTS assay for small molecule antagonists of retinoid X receptor alpha signaling (AID 588546; active = well fitted inhibition curve with a large enough effect in the signal ratio, with a control signal flat, not every such curve was filed as active; the % refers to the signal ratio;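 note: cells stimulated with 9-cis-retinoic acid as agonist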); conditions: HEK293T RXRa-UAS-bla, beta-lactamase ratio, antagonist mode
# Chain of Retinoic acid receptor RXR-alpha (Homo sapiens) (P19793 whole entry, looked up): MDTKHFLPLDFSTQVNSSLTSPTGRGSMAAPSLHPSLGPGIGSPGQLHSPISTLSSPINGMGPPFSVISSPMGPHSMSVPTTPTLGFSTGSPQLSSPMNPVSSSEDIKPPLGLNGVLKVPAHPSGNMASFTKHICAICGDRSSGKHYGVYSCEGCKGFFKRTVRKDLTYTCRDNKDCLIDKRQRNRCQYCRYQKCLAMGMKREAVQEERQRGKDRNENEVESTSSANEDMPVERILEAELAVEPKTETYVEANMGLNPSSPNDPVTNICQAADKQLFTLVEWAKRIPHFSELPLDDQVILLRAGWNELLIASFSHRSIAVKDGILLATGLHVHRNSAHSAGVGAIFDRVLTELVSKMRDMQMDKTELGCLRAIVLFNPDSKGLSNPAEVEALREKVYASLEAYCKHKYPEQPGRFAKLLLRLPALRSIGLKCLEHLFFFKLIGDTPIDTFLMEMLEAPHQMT
# Outline: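 Beta-lactamase reporter inhibition, read as CCF4 fluorescence ratio (ex 405, em 460/530 nm) after 2 h at RT. HEK293T UAS-bla cells, 2500/well, were stimulated with 9-cis-RA at 500 or 100 nM final alongside test compound for 18 h at 37 C.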
# [16] = target: Tumor necrosis factor (Homo sapiens) (UniProt P01375); experiment: qHTS assay to identify small molecules that stimulate Tumor Necrosis Factor-alpha (TNF-alpha) secretion (AID 651757; active = well fitted curve in the direction sought with a large enough effect in the signal ratio; the % refers to the signal ratio); conditions: Human cells, HTRF 665/615 ratio; series mostly up to 92.2 µM
# Chain of Tumor necrosis factor (Homo sapiens) (P01375 whole entry, looked up): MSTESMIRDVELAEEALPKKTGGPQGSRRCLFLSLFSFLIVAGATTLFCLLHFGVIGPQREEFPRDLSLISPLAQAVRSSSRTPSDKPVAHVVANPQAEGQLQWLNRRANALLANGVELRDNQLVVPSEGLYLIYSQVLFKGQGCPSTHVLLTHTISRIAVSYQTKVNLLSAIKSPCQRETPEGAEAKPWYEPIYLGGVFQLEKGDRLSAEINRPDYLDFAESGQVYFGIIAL
# Outline: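 Secreted TNF-alpha quantified by TR-FRET sandwich of two labeled anti-TNF-alpha antibodies, incubated 3 hr at room temperature. Preceded by 17 hr, 37 C compound treatment of THP-1 cells at 3000 cells/well.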
# [17] = target: Nuclear receptor ROR-gamma (Homo sapiens) (UniProt P51449); experiment: qHTS assay for small molecule antagonists of the retinoid-related orphan receptor gamma (ROR-gamma) signaling pathway (AID 651802); conditions: ROR-gamma antagonist cell reporter assay; series mostly up to 92.2 µM; note: nearly all actives have a fitted effect of over 60% in size; note: potency is the fitted concentration of half-maximal effect
# Chain of Nuclear receptor ROR-gamma (Homo sapiens) (P51449 whole entry, looked up): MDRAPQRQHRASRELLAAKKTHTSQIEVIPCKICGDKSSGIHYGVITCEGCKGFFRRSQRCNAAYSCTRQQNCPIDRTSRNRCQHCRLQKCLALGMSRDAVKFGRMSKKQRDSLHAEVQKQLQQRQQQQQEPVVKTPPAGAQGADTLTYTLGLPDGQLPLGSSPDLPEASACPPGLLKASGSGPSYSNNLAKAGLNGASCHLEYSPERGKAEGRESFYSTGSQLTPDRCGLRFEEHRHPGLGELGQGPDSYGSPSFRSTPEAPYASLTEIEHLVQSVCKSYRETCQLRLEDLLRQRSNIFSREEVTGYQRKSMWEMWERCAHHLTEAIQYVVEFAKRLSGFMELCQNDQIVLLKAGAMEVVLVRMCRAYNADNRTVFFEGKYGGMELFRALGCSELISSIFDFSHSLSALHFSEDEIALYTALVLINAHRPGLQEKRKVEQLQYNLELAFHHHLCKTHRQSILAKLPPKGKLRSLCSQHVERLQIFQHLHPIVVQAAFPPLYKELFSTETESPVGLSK
# Outline: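 Luminescence (One-Glo, 30 min RT) measured 16 h after compound addition and doxycycline induction at 37C. Reporter: RORE-luciferase under TET-inducible ROR-gamma in CHO cells.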
# [18] = qHTS assay for small molecule agonists of the antioxidant response element (ARE) signaling pathway measured by Nrf2-dependant transcriptional activity (AID 720636; active = well fitted curve in the direction sought with a large enough effect in the repeat runs; an effect the other way counts as inactive or inconclusive;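 note: HepG2 cells with an ARE-driven luciferase reporter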); conditions: ARE-luc HepG2, Nrf2 luciferase reporter, 16 h; series mostly up to 92.4 µM
# Outline: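 ONE-Glo luminescence, read 30 min after reagent addition at room temperature, reflected ARE reporter activity in HepG2 cells that had been incubated with compound for 16 hr at 37 C in 1% dialyzed FBS.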
# [19] = qHTS assay for cell viability of the p53RE-bla HCT-116 cell line (AID 743292); conditions: p53RE-bla HCT-116 viability, ATP luminescence, 16 h; series mostly up to 95 µM; note: nearly all actives have a fitted effect of over 55% in size
# Outline: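 After plating at 4,000 cells per well and a 5 h rest at 37 C, HCT-116 cells carrying p53RE-bla received test chemicals in DMSO. Sixteen hours later at 37 C, CellTiter-Glo was added and luminescence recorded following 30 min at room temperature.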
# [20] = MultiTox-Fluor Cytotoxicity Assay - LYMP1-001 - Dead Cells (AID 946); conditions: LYMP1-001 lymphoblastoid cells, dead-cell protease fluorescence; series mostly up to 92.2 µM
# Outline: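 LYMP1-001 lymphoblastoid cells (2500/well) treated 16 h at 37 C. Dead-cell protease cleavage of bis-AAF-R110 read at Ex/Em 485/520. Normalized to DMSO and 15 uM tetraoctylammonium bromide; AC50 from Hill fits.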
SMILES,Potency [1],Potency [2],Potency [3],outcome [4],outcome [5],caspase-3 activation [6],outcome [7],Potency [8],Potency [9],Potency [10],Potency [11],Potency [12],max response [13],Potency [14],max response [15],outcome [16],Potency [17],Potency [18],Potency [19],outcome [20]
C=C(C)CCl,> 92 µM (inactive),> 92 µM (inactive),inactive,inactive,inactive,-0.774% (inactive),inactive,inactive,inactive,inactive,inactive,inactive,-6%,inactive,1.96% (inactive),inactive,inactive,inactive,inactive,–
NC1CCC(CC2CCC(N)CC2)CC1 (centres undefined),> 92 µM (inactive),> 92 µM (inactive),inactive,inactive,inactive,–,inactive,3.98 µM (active),–,inactive,inactive,inactive,8.4%,inactive,-0.208% (inactive) and 1.62% (inactive),inactive,inactive,inactive,–,–
CN(C)C(=O)Nc1cccc(C(F)(F)F)c1,> 92 µM (inactive),> 92 µM (inactive),inactive,inactive,inactive,0.171% (inactive),inactive,inactive,–,inactive,inactive,inactive,-22.3% and -23.1%,inactive,1.67% (inactive) and -16% (inactive),inactive,inactive,inactive,inactive,inactive
O=[N+]([O-])c1ccc(O)c([N+](=O)[O-])c1,> 92 µM (inactive),–,–,inactive,inactive,–,–,inactive,inactive,inactive,inactive,inactive,-6.65%,–,9.93% (inactive),inactive,6.68 µM (active),inactive,inactive,inactive
ClC(Cl)(Cl)C(Cl)(Cl)Cl,> 92 µM (inactive),> 92 µM (inactive),inactive,inactive,–,-1.3% (inactive),inactive,inactive,inactive,inactive,inactive,–,0.0695%,inactive,8.66% (inactive),inactive,inactive,inactive,inactive,inactive
Nc1cccc(Cl)c1,> 92 µM (inactive),> 92 µM (inactive),inactive,inactive,inactive,5.51% (inactive),inactive,inactive,inactive,inactive,inactive,inactive,4.67%,inactive,-7.21% (inactive),inactive,inactive,inactive,–,inactive
CCN(CC)CCO,> 92 µM (inactive),> 92 µM (inactive),inactive,inactive,inactive,4.32% (inactive),inactive,inactive,–,inactive,inactive,–,-4.75%,inactive,35.6% (inactive),inactive,inactive,inactive,inactive,inactive
